Experiments:
[1] = target: T1, Aspartate--tRNA(Asp/Asn) ligase (Mycobacterium tuberculosis (strain ATCC 25618 / H37Rv)) (UniProt P9WFW3); experiment: Assay for Asp RNA synthetase-1 from Mycobacterium tuberculosis; format: functional; design: scale not given: direction of the effect not stated beside the values; details: 30 µM; also: in the data most compounds retested in dose-response had high values
T1 sequence (whole entry): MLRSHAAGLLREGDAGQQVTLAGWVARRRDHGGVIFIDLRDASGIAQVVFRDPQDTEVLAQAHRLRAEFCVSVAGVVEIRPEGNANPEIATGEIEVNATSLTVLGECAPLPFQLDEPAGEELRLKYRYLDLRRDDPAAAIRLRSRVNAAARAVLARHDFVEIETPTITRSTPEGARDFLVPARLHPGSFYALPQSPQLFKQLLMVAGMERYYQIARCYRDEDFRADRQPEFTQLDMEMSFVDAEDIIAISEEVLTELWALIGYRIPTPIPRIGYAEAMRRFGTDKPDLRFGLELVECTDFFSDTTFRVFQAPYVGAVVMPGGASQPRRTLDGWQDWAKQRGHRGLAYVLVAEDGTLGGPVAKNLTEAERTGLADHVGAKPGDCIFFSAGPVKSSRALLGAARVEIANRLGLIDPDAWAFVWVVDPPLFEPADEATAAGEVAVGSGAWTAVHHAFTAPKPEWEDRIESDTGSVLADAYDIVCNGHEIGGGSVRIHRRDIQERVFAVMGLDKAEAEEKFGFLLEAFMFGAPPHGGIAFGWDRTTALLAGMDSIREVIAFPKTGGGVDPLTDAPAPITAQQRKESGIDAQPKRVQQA

[2] = target: Shiga toxin 2 (Escherichia coli O157:H7) (UniProt P09385+P09386); experiment: E. coli 0.157:H7 Shiga Toxin SOP - stx2 screening assay; format: functional; design: scale not given: direction of the effect not stated beside the values; details: 30 µM

| Compound | Percent Effect [1] [%] | Percent Effect [2] [%] |
| --- | --- | --- |
| CCC(CC)C(CNC(=O)Nc1cc(C)nn1C)N1CCOCC1 (stereo not drawn) | -8.48 | -29.4 |
| COc1ccccc1S(=O)(=O)Nc1ccc2c(C(=O)O)c[nH]c2c1 | 3.46 | 12.9 |
| Cc1nc(C2CCCN(C(=O)c3ccco3)C2)no1 (stereo not drawn) | -1.47 | -1.79 |
| COc1c(CNCc2ccc(CN(C)C)cc2)c(C(C)C)nn1C | 0.7 | 16.1 |
| COc1ccc(-c2nc(CN3CC(n4nc(C)cc4C)C3)no2)cc1 | 5.02 | -49.6 |
| O=C(c1cccc(F)c1)N1CCOC(c2nc(-c3ncccn3)no2)C1 (stereo not drawn) | -5.54 | 3.39 |
| CC(C)c1nnc2n1CCN(C(=O)CN1Cc3ccccc3C1=O)C2 | -0.233 | -25.5 |
| CCn1c(Nc2ccccc2OC)nc2c(C)nn(C)c2c1=O | -3.4 | -16.8 |
| Cc1nc(C)n(CC2CCCN2Cc2nc(C3CC3)no2)n1 (stereo not drawn) | 0.278 | -16.4 |
| Cc1nccn1-c1cc(CNC(=O)CCC2CCCO2)ccn1 (stereo not drawn) | 2.98 | 2.2 |
| O=C(c1cccc(Cl)c1)N1CC[C@H]2[C@H]1CCN2CC1CCOCC1 | -4.93 | -25.2 |
| COc1ccccc1Oc1ncccc1CNC(=O)C(C)N1CCCC1 (stereo not drawn) | -0.0279 | 6.37 |
| O=C1OC2(CCN(C3CCCOC3)CC2)CN1CCc1ccccc1 (stereo not drawn) | 1.52 | -27.2 |
| CNCC(=O)N1CCCC(c2cccc(Nc3nc(C)cc(C)n3)n2)C1 (stereo not drawn) | 3.29 | -1.86 |
| Cn1ccc(C(=O)N2CCN(c3ncccn3)CC2)cc1=O | 1.62 | 22.4 |
| CSCC(C)(O)CNC(=O)c1cc(Br)ccc1Cl (stereo not drawn) | -0.23 | -13.2 |
| O=C1CC[C@H]2CN(Cc3ccc(Cl)s3)CC[C@H]2N1CCc1c[nH]cn1 | 0.912 | -115 |
| O=C(c1cccc(CNCC2CNc3ccnn3C2)c1)N1CCCC1 (stereo not drawn) | -1.15 | -3.83 |
| CCN1CCOC(CNCc2ccccc2OCc2ccccn2)C1 (stereo not drawn) | 3.85 | 23.9 |
| O=C(NCCCNC(=O)c1cccc(O)c1)Nc1ccc(F)cc1F | -6.98 | -56 |
| COC(=O)CCC(=O)N1CCC2(CN(Cc3cccc(F)c3)C2)C1 | 8.76 | 2.07 |
| Cc1ccc(OCCNC(=O)C(C)n2cncn2)cc1 (stereo not drawn) | 4.54 | 4.25 |
| CC(=O)c1cccc(OCCCC(=O)N(C)Cc2cccc(O)c2)c1 | -2.31 | -20.2 |
| CC(CNC(=O)c1ccccc1Oc1cccnc1)N(C)C (stereo not drawn) | -2.89 | -5.12 |
| COCCO[C@H]1CCN(C(=O)c2cc(C)on2)[C@H]1Cc1ccccc1 | -1.39 | -1.24 |

| Compound | Percent Effect [1] [%] | Percent Effect [2] [%] |
| --- | --- | --- |
| CC(C)(C)OC(=O)CNC(=O)CCc1nnc(-c2ccsc2)o1 | 8.92 | -21.2 |
| COCc1cccc(NS(=O)(=O)c2cc(C(=O)O)cs2)c1 | 0.144 | -27.7 |
| COc1ccc(CNC(=O)N2CCC(Cc3cnn(C)c3)C2)cc1C (stereo not drawn) | -2.9 | 18 |
| CC(=O)N1N=C(c2ccccc2)OC1C(=O)NCCc1cccc(Cl)c1 (stereo not drawn) | -3.19 | 19.6 |
| CCc1ccc(NS(=O)(=O)CC2=NC(=O)n3cccc3C2=O)cc1 | 0.755 | -77.4 |
| CC(C)NC(=O)N1CCN(CC2CC2)CC2(CC(=O)N(C)C2)C1 (stereo not drawn) | 0.324 | -11.9 |
| CCOc1ncccc1NC(=O)c1cc(C)c(C)s1 | -2.03 | 3.75 |
| Cc1cc(C)c2c(c1)C1(CC(=O)Nc3c1cnn3C(C)C)C(=O)N2 (stereo not drawn) | 1.68 | 1.39 |
| CN(Cc1nnc2n1CCC2)C(=O)Cc1ccc2c(c1)OCCO2 | 4.23 | 18.1 |
| Cn1cc(CC2CCN(C(=O)NCc3cn4ccsc4n3)C2)cn1 (stereo not drawn) | -4.64 | -8.11 |
| CC(C)c1nn(C)c(N(C)C)c1CNCC(O)c1ccccc1F (stereo not drawn) | -7.16 | -23.3 |
| COCCCNC(=O)CN1CCCC1c1c(C)nn(C)c1Cl (stereo not drawn) | -4.32 | -37 |
| CCc1cc(O)nc(C2CCCN2C(=O)c2cc(C)no2)n1 (stereo not drawn) | 7.1 | 1.09 |
| CN(Cc1ccsc1)C(=O)c1cccc(S(=O)(=O)NC(C)(C)C)c1 | -1.73 | -33.3 |
| CCNC(=O)CCN1CCC(c2cc(N3CCOCC3)nc(C)n2)CC1 | -4.4 | -10.2 |
| N#CC1CCCN(c2nc(-c3ccccc3)nc3c2CCNCC3)C1 (stereo not drawn) | 0.524 | -18.1 |
| O=S1(=O)N=C(SCc2ccc(Cl)cc2)Nc2ccc(F)cc21 | -0.189 | -5.93 |
| Cc1ccc(S(=O)(=O)N2C[C@H]3C[C@H](NC(=O)c4ccnn4C)[C@H]3C2)cc1 | 0.283 | 8.81 |
| c1coc(-c2noc(CN3CC(n4cccn4)C3)n2)c1 | -3.52 | 24.7 |
| Cc1cnn(CC2CCCCN2C(=O)c2cc(Cl)c[nH]2)c1 (stereo not drawn) | 1.83 | -31.9 |
| CCC(C)NC(=O)N1CCCn2cnc(CO)c2C1 (stereo not drawn) | -2.9 | -0.62 |
| O=C(NCCN1CCOCC1)c1n[nH]c(=O)c2ccccc12 | -2 | -29.3 |
| CN1CC2(COCCN(C(=O)c3ccco3)C2)OCC1=O (stereo not drawn) | 8.76 | 9.96 |
| Cc1ncsc1CCC(=O)NCc1cc2n(n1)CCN(C(=O)N(C)C)C2 | -4.32 | -29.5 |
| CC(C)n1cc(CN2CCCN(C(=O)c3ccc[nH]3)CC2)cn1 | -3.14 | -5.02 |

| Compound | Percent Effect [1] [%] | Percent Effect [2] [%] |
| --- | --- | --- |
| Cc1ccc(NC2CCN(C(=O)c3cnc(C)s3)CC2)nn1 | -1.51 | -19.5 |
| Cc1noc(C(C)C)c1C(=O)N1CCCN(Cc2cscn2)CC1 | -4.35 | -6.33 |
| O=C(COc1coc(CN2CCCC2)cc1=O)NCc1ccccc1Cl | -2.03 | -62.7 |
| Cc1noc(C)c1C(=O)N1CC[C@H]2C[C@@H](c3ccncn3)O[C@@H]2C1 | 2.79 | 3.86 |
| CC(C)c1nn(C)c(N(C)C)c1CNCc1ccc2c(c1)OCO2 | -1.77 | 30.6 |
| COc1ncccc1CNC(=O)NC1CCOc2ccccc21 (stereo not drawn) | -1.92 | -19.2 |
| Cc1cccc(CNC(CN2CCN(C)CC2)c2ccccc2)c1 (stereo not drawn) | 3.03 | -5.1 |
| COCc1nc(C(=O)N2CCCCC2Cn2cc(C)cn2)cs1 (stereo not drawn) | 0.0865 | 5.33 |
| Cc1ccn(-c2ccccc2NCc2cccnc2C)n1 | -3.62 | 0.821 |
| O=C(c1cscn1)N1CC[C@]2(C[C@@H](OCCN3CCCC3)CO2)C1 | -3.81 | -17.4 |
| Cc1cc(CN2CCOC(CN(C)C)C2)no1 (stereo not drawn) | 1.81 | 26.2 |
| Cc1n[nH]c(C)c1C1CCCN1C(=O)NCC(=O)NC(C)(C)C (stereo not drawn) | 1.47 | -24.4 |
| Cc1nnc(N2C[C@@H](OCCCn3cccn3)[C@H]3OCCC[C@H]32)s1 | -3.42 | -13.8 |
| COC(=O)c1cc(C(=O)N2CCOCC2(C)C)n(-c2ccccc2)n1 | -4.48 | 13.3 |
| CCOc1ccccc1OC1CCN(C(=O)c2cc[nH]n2)CC1 | 0.989 | 39.1 |
| CN(CC(=O)NC1(C#N)CCCC1)C1CCCN(c2cccnn2)C1 (stereo not drawn) | 7.28 | 21.9 |
| CCn1cc(C(=O)NC2CCN(S(C)(=O)=O)CC2)c2ccccc21 | -0.607 | -0.257 |
| CC(=O)c1cn(CCC(=O)N[C@H](C(=O)O)C(C)C)c2ccccc12 | -1.95 | -36.7 |
| Cc1cncc(C2CCCN(C(=O)c3scnc3C)C2)n1 (stereo not drawn) | -4.36 | -1.58 |
| CCN1CCCC(CNC(=O)C2(c3cccc(Cl)c3)CC2)C1 (stereo not drawn) | 4.29 | -31.2 |
| Cc1noc(C(C)N2CCN(CC(=O)N3CCOCC3)CC2)n1 (stereo not drawn) | -8.27 | -0.00886 |
| OC(CN1CCN(Cc2ccc(F)cc2)CC1)C1CC1 (stereo not drawn) | -7.53 | -3.92 |
| CCOc1ncccc1NC(=O)c1cc2c(s1)CCC2 | -3.51 | 1.91 |
| Cc1nc[nH]c1CN(C)CC1CCCN(CCc2ccc(Cl)cc2)C1 (stereo not drawn) | 4.6 | -62.7 |
| CC(C)CCc1noc(CN2CCCN(C(=O)c3ccco3)CC2)n1 | -1.32 | -9.12 |

| Compound | Percent Effect [1] [%] | Percent Effect [2] [%] |
| --- | --- | --- |
| O=C(NCCCN1CCCCC1)c1ccc(-n2ccc3ccccc32)s1 | 5.58 | -90 |
| Cc1ccc(C(=O)N2C[C@@H](OCC3CCOCC3)[C@H]3OCCC[C@H]32)o1 | -0.93 | -15.3 |
| CCn1cc2c(n1)C(COC)CN(Cc1ccccn1)C2 (stereo not drawn) | 7.76 | -16.8 |
| CCN(Cc1ccc2c(c1)OCO2)C(=O)CCc1c(C)nc(C)[nH]c1=O | -2.63 | 29.9 |
| Cc1cc(C(=O)N2C[C@@H](C(=O)O)[C@H](c3ccccc3C)C2)c(C)o1 | 6.11 | -22 |
| O=C(Nc1ccccc1OC(F)F)C1=NN(c2ccccc2)C(=O)CN1 | 9.31 | -3.57 |
| O=C(c1cnccn1)N1CCN(Cc2csc(-c3ccccc3)n2)CC1 | 1.34 | 26.4 |
| CCN1CCN(C(=O)c2cnn(-c3ccccc3Cl)c2)CC1 | 0.83 | 16.9 |
| Cn1ncc2c1NC(=O)CC2c1ccc(O)cc1 (stereo not drawn) | 0.0331 | -13.8 |
| Cc1csc2c(N3CCC(NCCCc4ccncc4)CC3)ncnc12 | 8.8 | -69.6 |
| Cc1nc(-c2ccc(C(=O)O)cc2)cc(C2CCN(C(C)C)C2)n1 (stereo not drawn) | 2.34 | -5.82 |
| O=C(NCc1ccco1)c1nn(C2CCS(=O)(=O)C2)c2c1CCCC2 (stereo not drawn) | -2.28 | 8.96 |
| CC(C)Cc1noc(CN2CCN(c3nccs3)CC2)n1 | -4.73 | 11.6 |
| Cc1cc2n(n1)CC(CNC1CCN(Cc3ccccc3C)CC1)CN2 (stereo not drawn) | 4.64 | -38.1 |
| CO[C@H]1CN(C(=O)c2ccc3oc(C)cc3c2)CC[C@@]12CCCO2 | 1.12 | 7.39 |
| CCCc1nc(C)c(C(=O)NS(=O)(=O)c2ccc(C#N)cc2)s1 | 0.836 | 8.1 |
| O=C1C(NCc2nnc3n2CCCC3)CCN1CC(F)(F)F (stereo not drawn) | -0.389 | 1.91 |
| N#Cc1cc(NS(=O)(=O)c2ccc(C(=O)O)cc2F)ccc1F | 2.89 | 9.05 |
| CC(NC(=O)N1CCN(c2ccccc2)CC1)c1nncn1C (stereo not drawn) | 1.07 | -28.9 |
| c1ccc(-c2nc(CN3CCCC(Cn4cncn4)C3)no2)cc1 (stereo not drawn) | -9.3 | 7.88 |
| CCN1CCN(C2CCN(Cc3cc(C)on3)CC2)C1=O | -3.97 | -26.8 |
| CN1CCN(C(=O)[C@@H]2CCO[C@@H]3CCN(c4ncccn4)C[C@@H]32)CC1 | 5.45 | -16.6 |
| COc1ccc(F)c(CN2CCC(c3cc(O)nc(C)n3)C2)c1 (stereo not drawn) | -6.3 | -8.55 |
| O=C(NCc1ccoc1)Nc1ccc(CN2CCOC2=O)cc1 | -3.73 | -75.3 |

From ChEMBL document CHEMBL3988442, “University of Dundee, Small-Polar-MMV Screening Library” (2021)
